Bioassay records as filed in PubChem BioAssay.
The list is not random: actives were taken first. Their share in the collection is about 17%.
HepG2 viability – counter-screen for TGF-b inhibitors: cytotoxicity in HepG2 cells; HepG2 CAGA-GFP viability, ATP luminescence, 18 h; Potency, µM (top dose mostly 46.1 µM), most hits filed as cytotoxic; 410,000 compounds, 0.76% hits; AID 588856
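CellTiter-Glo luminescence gave cytotoxicity after 18 hours at 37 degrees C. The cells were HepG2 CAGA-GFP in 1% FBS DMEM, stimulated with 500 pg/mL TGF-beta after compound addition. %Activity was normalised to no-cell wells (complete cell-killing) and DMSO (no toxicity), and curves were fitted and classified.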
S2 tox – cell viability loss in ATXN counter-screen | S2 cells (HEK-293 line with an ATXN2-luciferase reporter) viability, CellTiter-Fluor protease fluorescence, 24 h | Potency, µM (doses to about 56.7 µM), hits mostly cytotoxic | 400,000 compounds, 0.49% hits | AID 651635; also: nearly all actives have a fitted effect of over 40% in size
TGFb SMAD3 inh – inhibitors of TGF-b signaling; HepG2 CAGA-GFP TGF-b/SMAD3 reporter, GFP fluorescence, 18 h; TGF-beta stimulated, 500 pg/mL final; Potency, µM (top dose mostly 46.1 µM), usual class: inhibitors; 410,000 compounds, 1.2% hits; AID 588855; also: nearly all actives have a fitted effect of over 65% in size
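Inhibition was scored as loss of TGF-beta-induced (500 pg/mL final, 18 hours, 37 degrees C) GFP in HEPG2 cells carrying a CAGA-GFP reporter, in DMEM with 1% FBS. Well GFP was summed per cell; Activity was normalised to unstimulated and stimulated DMSO wells, then concentration-response fitting.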
ATXN2 expr inh – ATXN2 expression inhibition; HEK-293 ATXN2-luciferase reporter, luminescence, 24 h; 360,000 compounds, 0.72% hits; Potency, µM (series often up to 57 µM), usual class: inhibitors; also: nearly all actives have a fitted effect of over 55% in size
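ATXN2-luciferase reporter cells (luciferase flanked by upstream and downstream ATXN2 gene portions) were treated 24 h at 37 °C with compounds at up to 57 uM. SteadyGlo luminescence gave expression; GF-AFC fluorescence gave viability.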
DT40 TDP1 no CPT – qHTS for Inhibitors of human tyrosyl-DNA phosphodiesterase 1 (TDP1): qHTS in cells in absence of CPT | DT40 Tdp1-/- hTDP1 cells, no CPT, ATP luminescence, 48 h | Potency, µM (highest dose often 46.2 µM), most hits filed as inhibitors | 420,000 compounds, 15% hits | AID 686978, 2013; also: nearly all actives have a fitted effect of over 55% in size
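Readout: luminescence from CellTiter-Glo after 30 min in the dark at RT. Cells: DT40 Tdp1-/- with stable hTDP1, 400/well. Exposure: compounds alone, ≥48 hr, 37 °C.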
DT40 TDP1 CPT – DT40-hTDP1 cell growth loss with CPT. chicken DT40 Tdp1-/-;hTDP1 cells + 20 nM CPT, ATP luminescence, 48 h. Potency, µM (highest dose often 46.2 µM), usual class: inhibitors. 420,000 compounds, 12% hits; also: nearly all actives have a fitted effect of over 55% in size
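Chicken DT40 Tdp1-/- cells stably complemented with human TDP1 were seeded at 400 cells/well in medium containing 20 nM camptothecin, exposed to pin-transferred compounds, and grown at 37 °C for at least 48 hr. Viability was read as ATP luminescence.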
Large screens that a line does not name were inactive. Calls follow the shape of the dose curve; as a rule, active = well fitted curve in the direction sought with a large enough effect; inconclusive = small, poorly fitted or top-dose-only effect, or another doubt; inactive = no such curve, though single readings can be large; an effect the other way counts as inactive or inconclusive.

COC(=O)c1ccc(Oc2ccc(S(=O)(=O)N3CCCCC3)cc2N)cc1	ATXN2 expr inh inconclusive, DT40 TDP1 no CPT 16µM, DT40 TDP1 CPT inconclusive
COc1ccc(OC)c(CNC(=O)c2ccc(N3Cc4ccccc4Oc4ncccc43)s2)c1	DT40 TDP1 no CPT inconclusive, DT40 TDP1 CPT inconclusive (no result: S2 tox, ATXN2 expr inh)
COc1cc2cc(-c3ccc(O)cc3O)nc(C)c2cc1OC	DT40 TDP1 no CPT 6.51µM, DT40 TDP1 CPT 10.3µM
CC1(C)CC(O)CC(C)(C)N1[O]	none (no result: HepG2 viability, S2 tox, TGFb SMAD3 inh, DT40 TDP1 no CPT, DT40 TDP1 CPT)
NC1=NC[C@H](c2ccccc2)N1CCc1cc(C(F)(F)F)cc(C(F)(F)F)c1	TGFb SMAD3 inh 11.2µM, ATXN2 expr inh inconclusive, DT40 TDP1 no CPT 20.6µM, DT40 TDP1 CPT 18.4µM (no result: S2 tox)
O=C(CCCc1ccccc1)Nc1cccc2c1CCCC2	DT40 TDP1 no CPT inconclusive
O=C1CC(c2ccc(O[C@@H]3OC(CO)[C@@H](O)C(O)C3O)cc2)Oc2cc(O)ccc21 (stereo partly specified)	none (no result: HepG2 viability, S2 tox, TGFb SMAD3 inh, ATXN2 expr inh)
Cc1cc(C)cc(NC(=O)c2cc(S(=O)(=O)N3CCCC3)ccc2F)c1	DT40 TDP1 no CPT 21µM, DT40 TDP1 CPT inconclusive
Cc1ccc2[nH]c3c(c2c1)CN(C(=O)CC1(c2ccccc2)CC(=O)N(Cc2cccnc2)C1=O)CC3 (stereo unspecified)	DT40 TDP1 no CPT 16µM, DT40 TDP1 CPT inconclusive (no result: HepG2 viability, TGFb SMAD3 inh, ATXN2 expr inh)
Cc1cc(C(O)c2ncc(-c3ccccc3C)[nH]2)ccc1F (stereo unspecified)	DT40 TDP1 no CPT inconclusive, DT40 TDP1 CPT inconclusive
O=C1c2cnc3nc(SCc4ccccc4)nn3c2CC2c3ccccc3CCN12 (stereo unspecified)	DT40 TDP1 no CPT 18.4µM, DT40 TDP1 CPT inconclusive
COc1ccc(CNCCNC(=O)c2cccs2)c(OC)c1OC	none
CCCCN(C)CCCNC(=O)Cn1ncc2c3ccccc3n(Cc3ccccc3F)c2c1=O	DT40 TDP1 no CPT 13µM, DT40 TDP1 CPT 13µM
O=Cc1cc(OCc2ccccc2)ccc1[B-](F)(F)F	TGFb SMAD3 inh inconclusive, DT40 TDP1 no CPT 2.1µM, DT40 TDP1 CPT 1.3µM
CCN(CC)C(=O)CSc1nnc(-c2ccccc2)n1-c1ccccc1	DT40 TDP1 no CPT inconclusive, DT40 TDP1 CPT inconclusive
CCOc1nc2cnccc2n(CC(=O)Nc2cccc(C)c2C)c1=O	none (no result: ATXN2 expr inh)
COc1ccc(OC)c(NC(=O)Cc2c(C(=O)O)n(C)c3ccc(C)cc23)c1	TGFb SMAD3 inh inconclusive
O=C1CC2c3ccccc3CCN2C(=O)CN1Cc1ccccc1 (stereo unspecified)	none
Cc1noc(C)c1CS(=O)(=O)c1ccc([N+](=O)[O-])cc1	none
CC(C)N(C(=O)N1CCN(c2ccnc3cc(Cl)ccc23)CC1)C(C)C	S2 tox inconclusive, ATXN2 expr inh 25µM, DT40 TDP1 no CPT 9.2µM, DT40 TDP1 CPT 12µM
Cc1ccc(OCC(=O)Nc2ccccc2C(=O)N2CCCC2)cc1	DT40 TDP1 no CPT 16µM, DT40 TDP1 CPT inconclusive
Cc1ccc(Cn2c(CN(C)Cc3ccccc3)nc3c2c(=O)n(C)c(=O)n3C)cc1	DT40 TDP1 no CPT inconclusive, DT40 TDP1 CPT inconclusive
O=c1[nH]nc(Cc2ccccc2)c2ccccc12	DT40 TDP1 CPT 7.3µM
